# Measurements: PubChem BioAssay AID1865 (National Center for Advancing Translational Sciences (NCATS), 2009)
# Where “and” joins values, the source holds several entries; their conditions need not be identical. Equal entries are not always repeated. The campaign covered roughly 280,000 compounds. About 540 (0.19%) were called active. Not shown: some 2% with an inconclusive outcome. The call rests on the fitted dose curve; in most records, active means well fitted activation curve with a large enough effect; inconclusive means small, poorly fitted or top-dose-only effect; inactive means flat fitted curve, though single readings scatter. What follows is part of a selection rich in actives, with near analogues and random picks from the rest. A call without a number means that no potency is given here. A structure can be active in one record and inactive in another.
# Assay: Quantitative High-Throughput Screen for Regulators of Epigenetic Control; further: nearly all actives have a fitted effect of over 60% in size
# Settings: murine LDR cells, GFP reporter derepression, 30 h; series mostly up to 53.9 µM
# Description: NIH Molecular Libraries Screening Centers Network [MLPCN] NIH Chemical Genomics Center [NCGC] MLSCN Grant: 1 X01 MH079860-01 Assay Provider: Elisabeth D. Martinez, University of Texas SW Medical Center NCGC Assay Overview: The Locus Derepression (LDR) assay detects the derepression or induction of a GFP reporter that is stably integrated in a genomic region of murine cells that is presumably silenced. Transcription of the GFP reporter is controlled by a CMV promoter, which normally is constitutively active. However, this cell line, termed LDR, was selected for lack of constitutive production of GFP. GFP production can be induced by incubating the cells with histone deacetylase or DNA methyltransferase inhibitors (Martinez et al., 2006). Compounds that derepress or induce this reporter locus are identified by enumerating GFP positive cells using a laser-scanning microplate cytometer (Auld et al., 2006). This assay was screened against the MLSMR earlier (AID 597; (Johnson et al., 2008) and has been rescreened here against the expanded collection.
# NCGC Assay Protocol Summary: Three hundred LDR cells in 5 uL per well were dispensed into black, clear-bottom 1536-well plates. Twenty-three nL compound was transferred to the assay plate and cells were incubated 30 hours at 37 C. Medium was removed, cells were washed two times with PBS, and GFP-positive cells were enumerated as fluorescent objects between the sizes of 20 to 120 um width and depth using an Acumen Explorer. References Auld, DS, Johnson, RL, Zhang, YQ, Veith, H, Jadhav, A, Yasgar, A, Simeonov, A, Zheng, W, Martinez, ED, Westwick, JK, Austin, CP, Inglese, J (2006). Fluorescent protein-based cellular assays analyzed by laser-scanning microplate cytometry in 1536-well plate format. Methods Enzymol 414: 566-89. Johnson, RL, Huang, W, Jadhav, A, Austin, CP, Inglese, J, Martinez, ED (2008). A quantitative high-throughput screen identifies potential epigenetic modulators of gene expression. Anal Biochem 375: 237-48. Martinez, ED, Dull, AB, Beutler, JA, Hager, GL (2006). High-content fluorescence-based screening for epigenetic modulators. Methods Enzymol 414: 21-36.
# Potency means the concentration at half of the fitted maximal effect.
row,Structure (SMILES),Potency
1,CCOc1ccc(CNC(=O)c2cccc(Nc3nc4ccccc4n4nnnc34)c2)cc1OC,20 µM (active)
2,CN[C@@H]1C[C@H]2O[C@@](C)([C@@H]1OC)n1c3ccccc3c3c4c(c5c6ccccc6n2c5c31)C(=O)NC4,inactive
3,C[C@@]12CC[C@H]3[C@@H](CC[C@]4(O)C[C@H](O)CC[C@@]34C=O)[C@]1(O)CC[C@@H]2C1=CC(=O)OC1,inactive
4,COc1ccccc1-c1[se]c2ccccc2c1I,inactive
5,CCCn1c(C(=O)c2ccccc2OC)nc2ccccc21,inactive
6,C[C@]12CC[C@H](O)C[C@@H]1CC[C@H]1[C@H]2CC[C@]2(C)C(=O)CC[C@@H]12,inactive
7,N#CC(C#N)=Cc1cc(O)c(O)c([N+](=O)[O-])c1,inactive and 17.8 µM (active)
8,CC1=CC(=Cc2sc3ccccc3[n+]2C)C=C(C)O1,11.2 µM (active)
9,COc1cc(Cn2c(N)c(C(=O)NCc3ccco3)c3nc4ccccc4nc32)cc(OC)c1OC,inactive
10,CC(=O)c1c(O)c(C)c(O)c(Cc2c(O)c3c(c(C(=O)/C=C\c4ccccc4)c2O)OC(C)(C)C=C3)c1O,inactive
11,CC(C)(Cc1c[nH]c2ccc(Cl)cc12)NCCOc1ccccc1OCC1CC1,inactive
12,CC(C)(O)c1[se]c2ccccc2c1I,inactive
13,CCCCCCCCc1[se]c2ccccc2c1Br,inactive
14,Fc1ccc(C(OCCN2CCN(C/C=C\c3ccccc3)CC2)c2ccc(F)cc2)cc1,inactive
15,NC[C@H](O)c1ccc(O)cc1,inactive
